Growth data for 29 molecules are collected here from PubChem BioAssay (NCI).

Some test systems named below: T-47D breast; BT-549 breast; MDA-MB-435 melanoma; SW-620 colon; MCF7 breast; HCT-116 colon; KM12 colon; HCC-2998 colon.
Holding throughout (assay): NCI-60 one-dose screen, 48 h (100 = growth as untreated, 0 = no growth, -100 = all killed)
Holding throughout (details): 10 µM

This is part of a sample that, as a whole, favours compounds with a hit. Of some 83,000 tested, about 20% had one in any assay.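 Percent growth is the endpoint: 0 to 100 indicates growth inhibition (40 means 60% inhibition), 0 means no net growth, and negative values indicate cell death.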 Unmarked numbers belong to inactive results. The source made the active and inactive calls. Rule for the calls: active = growth percent below 10; inactive = the rest.

Turning to `FC(F)(F)c1ccc(-c2cnc(Cl)nc2NC2CCCCCC2)cc1`, the growth in the experiment on T-47D breast was 12.4%; in the experiment on BT-549 breast it was 52.5%; in the experiment with MDA-MB-435 melanoma, 11%; with SW-620 colon, 21.5%; with MCF7 breast, 20.7%; with HCT-116 colon, 16.5%. Besides, in the experiment on KM12 colon, the growth was 16.5%.

In the case of `COC(=O)c1ccc(Cn2ccc(=O)[nH]c2=O)cc1`, the growth in the experiment with T-47D breast is 107%; in the experiment with BT-549 breast it was 113%; in the experiment with MDA-MB-435 melanoma, 105%; with SW-620 colon, 110%; in the experiment with MCF7 breast it was 99.2%; in the experiment with HCT-116 colon it was 104%. In addition, the growth is 106% in the experiment with HCC-2998 colon and 103% with KM12 colon.

Regarding `CC(=O)OC1Oc2ccccc2-c2oc(=O)c(-c3cc(=O)oc4cc(O)ccc34)cc21` (stereo not drawn), the growth in the experiment with T-47D breast is -17.5% (active); in the experiment on BT-549 breast, 61.4%; with MDA-MB-435 melanoma, 86.8%; in the experiment with SW-620 colon, 92.2%; in the experiment with MCF7 breast, 85.5%; in the experiment on HCT-116 colon, 87.3%. Besides, in the experiment on KM12 colon, the growth was 89.2%.

`Fc1cc(-c2ncc(-c3cc(F)c(F)c(F)c3)c(NC3CCCCCC3)n2)cc(F)c1F`: the growth was 102% in the experiment on T-47D breast; 103% in the experiment on BT-549 breast; 96.8% with MDA-MB-435 melanoma; 96.9% with SW-620 colon; 90.8% with MCF7 breast; 101% with HCT-116 colon. Moreover, the growth with KM12 colon is 101%.

For `CCc1nn2c(-c3cc(OC)c(OC)c(OC)c3)c(-c3cc(OC)c(OC)c(OC)c3)nc2s1`, the growth in the experiment with T-47D breast was 81.4%; in the experiment with BT-549 breast, 89.6%; with MDA-MB-435 melanoma it was 83.4%; with SW-620 colon, 86.3%; with MCF7 breast, 57.4%; in the experiment with HCT-116 colon, 71.8%. In addition, the growth with KM12 colon is 100%.

Take `CCN(CC)CCOC(=O)c1ccc(NC(=O)Nc2cccc(Cl)c2)cc1`: the growth is 87.1% in the experiment with T-47D breast; 92.9% in the experiment on BT-549 breast; 103% with MDA-MB-435 melanoma; 104% in the experiment with SW-620 colon; 95% in the experiment on MCF7 breast; 95% in the experiment on HCT-116 colon. Besides, the growth in the experiment on HCC-2998 colon was 99.7%; with KM12 colon, 98%.

For the molecule `CC1(C)CC(=O)c2c(nc3ccc(Cl)cc3c2-c2ccccc2)C1`, the growth is 85.7% in the experiment with T-47D breast; 85.8% with BT-549 breast; 84.5% in the experiment with MDA-MB-435 melanoma; 159% in the experiment on SW-620 colon; 86.3% with MCF7 breast; 91% in the experiment on HCT-116 colon. The growth in the experiment on KM12 colon was 94%.

In the case of `CN(C)c1ccc2cc(-c3cc4c(oc3=O)-c3ccccc3OC4O)c(=O)oc2c1` (stereo not drawn), the growth was -12.3% (active) with T-47D breast; -17.4% (active) with BT-549 breast; -23.8% (active) in the experiment with MDA-MB-435 melanoma; 17.1% with SW-620 colon; 18.7% in the experiment on MCF7 breast; 12.8% in the experiment with HCT-116 colon. In the experiment on KM12 colon, the growth is -37.7% (active).

As for `CC(=O)/C(=C\c1ccc(Cl)cc1)c1ccccc1`, the growth in the experiment with T-47D breast is 47.8%; in the experiment on BT-549 breast, 14.5%; in the experiment with MDA-MB-435 melanoma it was -35.2% (active); in the experiment with SW-620 colon, 25.6%; in the experiment with MCF7 breast it was 9.45% (active); in the experiment with HCT-116 colon, 5.06% (active). Moreover, the growth was 3.78% (active) in the experiment with HCC-2998 colon and 10.1% in the experiment on KM12 colon.

Consider `CC(C)/C=N/NC(N)=S`, for which the growth with T-47D breast is 45.6%; in the experiment with BT-549 breast, 105%; in the experiment on MDA-MB-435 melanoma, 86.4%; in the experiment on SW-620 colon, 76.4%; with MCF7 breast, 8.48% (active); in the experiment with HCC-2998 colon, 96.4%. The growth in the experiment with KM12 colon was 112%.

With `CCOC(=O)c1c(O)c2cc(-c3ccccc3)nc(OCC)c2c(=O)n1C`, the growth with T-47D breast was 94.7%; with BT-549 breast, 133%; in the experiment with MDA-MB-435 melanoma, 90.1%; with SW-620 colon, 104%; with MCF7 breast it was 93.8%; in the experiment with HCT-116 colon it was 87.7%. In addition, the growth in the experiment with KM12 colon is 104%.

With `O=[N+]([O-])c1ccc(S(=O)(=O)OCCCCOS(=O)(=O)c2ccc([N+](=O)[O-])cc2)cc1`, the growth with T-47D breast was 100%; in the experiment on BT-549 breast, 106%; with MDA-MB-435 melanoma, 95.1%; with SW-620 colon, 102%; in the experiment on MCF7 breast, 95.9%; with HCT-116 colon it was 108%. For the same molecule, in the experiment with KM12 colon, the growth is 107%.

In the case of `Cc1cccc2c1O/C(=C\c1ncc([N+](=O)[O-])n1C)C2=O`, the growth in the experiment on T-47D breast was 89.7%; in the experiment with BT-549 breast it was -53.7% (active); with MDA-MB-435 melanoma, -54.1% (active); in the experiment on SW-620 colon, -11.6% (active); in the experiment on MCF7 breast it was 2.72% (active); with HCC-2998 colon, -73.1% (active). Moreover, in the experiment on KM12 colon, the growth is -50.6% (active).

With `CC(Oc1ccc(Cl)cc1)c1ccccc1` (stereo not drawn), the growth with T-47D breast was 95.7%; with BT-549 breast, 114%; with MDA-MB-435 melanoma it was 101%; in the experiment on SW-620 colon, 96.4%; with MCF7 breast it was 102%; in the experiment on HCT-116 colon it was 98.9%. For the same molecule, in the experiment with KM12 colon, the growth is 103%.

With `CC(=O)OC1Oc2ccccc2-c2oc(=O)c(-c3ccc(F)cc3)cc21` (stereo not drawn), the growth was 77.2% with T-47D breast; 80.6% in the experiment with BT-549 breast; 51.5% with MDA-MB-435 melanoma; 12.8% in the experiment on SW-620 colon; 63.2% with MCF7 breast; 86.5% with HCT-116 colon. Besides, the growth in the experiment on KM12 colon was 89.9%.

As to `Cc1cn(C(=O)/C(Cl)=C(/Cl)C(=O)O)c2ccccc12`, the growth is 101% in the experiment with T-47D breast; 111% in the experiment on BT-549 breast; 109% in the experiment on MDA-MB-435 melanoma; 104% with SW-620 colon; 108% in the experiment on MCF7 breast; 108% in the experiment with HCC-2998 colon. In the experiment on KM12 colon, the growth is 108%.

As to `Cc1ccc(S(=O)(=O)Oc2ccccc2-c2ccccc2)cc1`, the growth is 37.1% in the experiment on T-47D breast; 44.3% with BT-549 breast; -41.5% (active) in the experiment with MDA-MB-435 melanoma; 20.8% in the experiment on SW-620 colon; 15.9% in the experiment with MCF7 breast; 46.3% in the experiment on HCC-2998 colon. Besides, the growth in the experiment with KM12 colon is 15.6%.

Take `CN(C)Cc1cccs1`: the growth with T-47D breast was 83.9%; with BT-549 breast, 96.6%; in the experiment with MDA-MB-435 melanoma it was 118%; in the experiment on SW-620 colon it was 108%; with MCF7 breast it was 103%; in the experiment on HCC-2998 colon it was 96.6%.

`O=C(NNc1nc(N2CCCC2)nc(N2CCCC2)n1)c1ccccc1`: the growth with T-47D breast was 97.6%; in the experiment on BT-549 breast, 112%; in the experiment with MDA-MB-435 melanoma, 117%; with SW-620 colon, 104%; with MCF7 breast, 96.2%; in the experiment on HCT-116 colon, 109%. In the experiment on KM12 colon, the growth was 104%.

For the molecule `COc1cc(C(=O)n2nc(N)c3c(C)cc(C)nc32)cc(OC)c1OC`, the growth with T-47D breast is 98.5%; in the experiment with BT-549 breast it was 79.7%; in the experiment with MDA-MB-435 melanoma, -12.7% (active); with SW-620 colon, 31.5%; in the experiment on MCF7 breast it was 45.3%; in the experiment on HCC-2998 colon, 95.6%.

Regarding `Nc1nc2c(ncn2C2OC3COP(=O)(O)OC4C(COP(=O)(O)OC2C3O)OC(n2cnc3c(N)ncnc32)C4O)c(=O)[nH]1` (stereo not drawn), the growth in the experiment on T-47D breast was 84.4%; in the experiment with BT-549 breast it was 90%; in the experiment on MDA-MB-435 melanoma, 105%; in the experiment with SW-620 colon it was 107%; in the experiment on MCF7 breast, 109%; with HCT-116 colon, 94%. Further, the growth in the experiment on KM12 colon was 104%.

Regarding `COc1cccc(C(=O)NNc2nc(N3CCN(C4CCCCC4)CC3)nc(N3CCN(C(c4ccccc4)c4ccccc4)CC3)n2)c1`, the growth in the experiment with T-47D breast was 29%; with BT-549 breast it was 55.5%; with MDA-MB-435 melanoma, 35%; in the experiment with SW-620 colon, 39%; with MCF7 breast it was 11.2%; in the experiment on HCC-2998 colon it was 42%. In addition, the growth in the experiment with KM12 colon was 23.6%.

With `Nc1c(CNCc2nnn(Cc3ccccc3)c2N)nnn1Cc1ccccc1`, the growth is 101% in the experiment on T-47D breast; 105% with BT-549 breast; 107% with MDA-MB-435 melanoma; 95.9% in the experiment on SW-620 colon; 101% in the experiment with MCF7 breast; 103% in the experiment on HCT-116 colon. The growth with KM12 colon is 98.3%.

Consider `COc1cc(C(c2c[nH]c3ccccc23)N2CCCC2)ccc1OCc1ccccc1` (stereo not drawn), for which the growth with T-47D breast is 81.5%; in the experiment on BT-549 breast, -2.45% (active); in the experiment on MDA-MB-435 melanoma, 96.8%; in the experiment with SW-620 colon, 98.9%; in the experiment on MCF7 breast, 83.4%; in the experiment with HCT-116 colon it was 69%. For the same molecule, the growth in the experiment on KM12 colon was 92.2%.

With `COc1ccc(C(C)=O)cc1N1C(=O)C2C(C1=O)C1(c3ccccc3)C(=O)C2(c2ccccc2)C(c2ccc(C)cc2)=C1c1ccc(C)cc1` (stereo not drawn), the growth was 32.3% in the experiment with T-47D breast; 38.4% with BT-549 breast; 35.6% in the experiment with MDA-MB-435 melanoma; 27.1% in the experiment on SW-620 colon; 15.6% in the experiment with MCF7 breast; 46.6% with HCC-2998 colon.

In the case of `CC(C)C(C)C(N)C(=O)O` (stereo not drawn), the growth was 102% in the experiment with T-47D breast; 90.7% in the experiment with BT-549 breast; 105% with MDA-MB-435 melanoma; 110% in the experiment on SW-620 colon; 92.9% in the experiment on MCF7 breast; 94.5% with HCT-116 colon. Besides, in the experiment on KM12 colon, the growth was 103%.

For the molecule `C#CCn1c(-c2cccc(OCCCCl)c2)nc2c1c(=O)n(C)c(=O)n2C`, the growth in the experiment on T-47D breast was 18%; in the experiment on BT-549 breast, 13.8%; in the experiment on MDA-MB-435 melanoma, 78.9%; in the experiment with SW-620 colon, 95%; in the experiment on MCF7 breast it was 84.7%; in the experiment on HCC-2998 colon, 104%. The growth with KM12 colon is 56.5%.

With `Cc1cnc(C=O)c2cccc([N+](=O)[O-])c12`, the growth with T-47D breast is 82.3%; with BT-549 breast, 88.5%; in the experiment on MDA-MB-435 melanoma it was 106%; in the experiment on SW-620 colon it was 47.4%; in the experiment with MCF7 breast it was 75.8%; with HCC-2998 colon, 101%. In the experiment with KM12 colon, the growth was 99.2%.

Take `CCCCCCCC/C=C/CCCCCCCCC1=NCCN1CCO`: the growth with T-47D breast was 79.7%; in the experiment with BT-549 breast, 83.1%; with MDA-MB-435 melanoma, 68.9%; in the experiment with SW-620 colon it was 40%; with MCF7 breast it was 71.2%; in the experiment with HCC-2998 colon it was 97.8%. In addition, the growth in the experiment on KM12 colon was 62.5%.
